High-throughput results (PubChem)
The full list was thinned out, with hits kept by preference.
Pf Dd2 inh: qHTS Primary assay for Inhibitors of Plasmodium falciparum Dd2 growth in vitro; Potency, µM (titrated, usually from 28.9 µM), inactives show at the highest dose activity, negative = inhibition, most hits filed as inhibitors; P. falciparum Dd2 growth, SYBR Green, 72 h; 120,000 compounds, 4.3% hits; AID 1347417, 2020; active means well fitted inhibition curve with a large enough effect;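 further: plate controls were DMSO vehicle for no effect and reference drug for full effect; nearly all actives have a fitted effect of over 65% in size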
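Infected erythrocytes (Dd2, 0.3% parasitemia, 2.5% hematocrit final) are added to compound in RPMI-1640/Albumax II medium, grown 72 h at 37C in low oxygen, then lysed with saponin/Triton-X containing SYBR Green and read by fluorescence.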
The depositor's hits bear a star; i = inactive; [ ] = remark or other dose. Potency means the concentration at half of the fitted maximal effect.

SMILES | Pf Dd2 inh
O=C1NCc2ccccc2CC12CCCN2Cc1ccccc1Cl (configuration not stated) | -22.2%
CCc1ccc(S(=O)(=O)N(C)CC2CCOC2)cc1 (configuration not stated) | 75.5%[5.79 µM]
COc1cccc(C(=O)N2CCC3(CC2)NC(=O)N(c2ccccc2)N3)c1 | i
CCCCCN1C(C(=O)c2ccccc2)=C(NC(=O)c2ccc(OC)c(OC)c2)c2ccccc2S1(=O)=O | 89.2%
NC(=O)[C@@H]1CCCN1CC[C@H]1CN(C(=O)C2CCCCC2)CC[C@H]1CC(=O)O | 30.8%[44.1 µM]
O=C1NC(=NC2CCCC2)C2(CCN([S+](=O)([O-])c3cccc(C(F)(F)F)c3)C2)N1c1cc(F)cc(F)c1 (configuration not stated) | 14.2%
Cc1ccc(NC(=O)c2ccc(N(Cc3ccccc3)S(C)(=O)=O)cc2)cc1 | 6.31µM*
O=C(CCC1CCCC1)N1CCC2(CC1)CC(N(C(=O)c1ccccc1)C1CC1)CCO2 (configuration not stated) | -16.5%
CC(=O)Nc1ccc(CN2CCC3(CC2)NC(=O)c2ccccc2O3)cc1 | i
COc1ccccc1NC(=O)Cn1c(=O)n(-c2cccc(Cl)c2)c(=O)c2sc3ccccc3c21 | i
Cc1cnc(C(=O)N2CCC(N3C[C@H](O)C[C@H]3C(=O)NC3CCCCC3)CC2)cn1 | 9.9%
O=C1C2=C(Nc3ccccc3SC2c2ccc(C(F)(F)F)cc2)c2ccccc21 (configuration not stated) | 4.47µM*
CCOc1ccc(CC(=O)NC2CCN(c3cc(-c4ccccc4)[nH]n3)C2)cc1OCC (configuration not stated) | 7.94µM*
CCCOCC(=O)N1CCCC(c2cc(N3CCCC3)nc(C)n2)C1 (configuration not stated) | -4.6%
O=c1n(-c2ccc(Cl)cc2)nc2n1CCN([S+](=O)([O-])c1cccs1)C2 | -11.4%
O[C@@H]1C[C@@H](c2nc(-c3ccc4c(c3)OCO4)no2)N(CC2CCCCC2)C1 | i
COc1cc(NC(=O)Cn2ccn3nc(-c4ccccc4)c(CO)c3c2=O)cc(OC)c1OC | -9.9%
COc1ccc(-c2nn(-c3ccccc3)cc2CN2CCN(C)C(C)C2)c(F)c1 (configuration not stated) | 11.2µM*
Cc1ncsc1CN1CCCC(C(=O)NCc2ccccc2)CCNC(=O)CC1 (configuration not stated) | -11.3%
CC(=O)Nc1ccc(C(=O)N2CCN(c3ccc(C=O)cc3)C(=O)C2)cc1 | 12.5%
COc1ccc(CNC(=O)CN2C(=O)C(c3ccccc3)=NC23CCCC3)cc1OC | i
COC(C)(C)C(=O)N1CCc2onc(-c3ccc4c(c3)OCO4)c2C1 | -13.6%
CCn1c(-c2ccccc2)nn(CC(=O)NCc2ccc3nonc3c2)c1=O | 0.8%
Cc1ccc(NC(=O)Cn2cc3c(n2)CCCC3)c(C)c1 | 3.2%
COc1ccc(OC)c(-c2n[nH]c3c2CC(=O)N(CCOc2ccccc2)C3)c1 | i
SMILES | Pf Dd2 inh
O=C1NC2(CCN(CC3CC3)CC2)COc2ccccc21 | -21.7%[44.1 µM]
O=C(NCc1ccc2nonc2c1)[C@@]12CNC[C@@H]1CN(C1CCCC1)C2 | 7.94µM*
Cc1ccc(Cl)cc1NC(=O)Cn1c(=O)n(Cc2ccc(C(=O)NCc3ccc4c(c3)OCO4)cc2)c(=O)c2ccccc21 | -17.4%
O=C(Nc1ccnn1C1CCN(C(=O)c2ccc3n[nH]nc3c2)CC1)C1CC1 | 29.6%
O=C(CCc1nc2cccnc2n1Cc1cccs1)Nc1cccc(Cl)c1 | 11.2µM*
Cc1cc(=O)n(CC(=O)Nc2ccc3c(c2)OCCO3)c(-c2ccc(Cl)cc2)n1 | i
COc1ccc(C)cc1NC(=O)N1CCC(Oc2ncccc2C(=O)N(C)C)C1 (configuration not stated) | i
CCc1nc2c(c(-c3ccc(Cl)cc3)n1)CN(Cc1ccc(C)cc1)CC2 | -17.3%
CCCCN(C)CCCNC(=O)c1cc(-c2ccc(Br)s2)nc2ccccc12 | 11.2µM*
Cc1cc(C(=O)N2CCC(C(=O)N3CCCCCCNC(=O)CC3)CC2)n(C)n1 | 6.4%
Cc1ccccc1CSc1ncc(Cl)c(C(=O)NCc2ccccc2)n1 | 4.9%
O=C(Cn1cccn1)N1C[C@@H](COCC2CC2)[C@H](c2ccncc2)C1 | i
CCOc1ccc(-c2cn3c(n2)sc2cc(C(=O)NCCC4=CCCCC4)ccc23)cc1 | 7.08µM*
CC(=O)N1Cc2ccccc2OC2(CCN(C(=O)NC(C)C)CC2)C1 | -8.5%
COc1ccc(Cl)cc1S(=O)(=O)N1CCc2nn(C)c(=O)n2CC1 | 47.8%
C[S+](=O)([O-])c1ccc(-c2nc(C(=O)N3CCN(c4ncccn4)CC3)n3ccccc23)cc1 | 7.08µM*
O=C(NCCc1ccccc1)c1cnn(-c2ccc(F)cc2)c1-n1cccc1 | 3.6%
CCOC(=O)c1cc(-c2ccccc2)n(CCC(=O)Nc2ccc(Cl)c(C(F)(F)F)c2)c1C | 2.82µM*
COC(=O)c1scc(-c2ccc(C)cc2)c1S(=O)(=O)Nc1ccc(NC(C)=O)cc1 | i
Cn1cc(S(=O)(=O)c2ccccc2)c(=O)c2cc(F)c(N3CCCCCC3)cc21 | 8.91µM*
O=C(CCC1N=C2c3ccccc3N=C(SCc3cccc(Cl)c3)N2C1=O)N1CCN(c2ccccc2)CC1 (configuration not stated) | 11.2µM*
Cc1nc([C@H]2CCN(Cc3ccc(F)cc3F)C[C@H]2NC(=O)CN(C)C)n[nH]1 | -23.0%
Cc1ccc(C)c(CN2CCC(CNC(=O)c3cc4ccc5cccnc5c4[nH]3)CC2)c1 | 2.82µM*
CCOc1nccn2c(-c3ccc(CNC(=O)c4ccnn4C)cc3)cnc12 | -4.0%[44.1 µM]
Cc1cn2nnc(C(=O)NCCCc3ccccc3)c2c(=O)[nH]1 | -25.7%
SMILES | Pf Dd2 inh
O=c1[nH]nc2n1CCN(Cc1ccncc1)CC2 | 2.9%
CCOCCCNC(=O)c1cc2c(-c3ccc(OC)c(OC)c3)nn(C)c2s1 | i
O=C(Cc1c[nH]c2ccccc12)NCC(=O)N1CCCCCNC(=O)CC1c1ccccc1 (configuration not stated) | -16.8%
CCOc1ccc2c(c1)c(=O)c(S(=O)(=O)c1ccc(F)cc1)cn2CC(=O)Nc1ccccc1C | i
CNS(=O)(=O)c1cccc(C(=O)N2CCCC2c2ccco2)c1 (configuration not stated) | -7.5%
CC(C)CN(CC(C)C)CC(O)Cn1cc(/C=C/C(=O)c2ccccc2)c2ccccc21 (configuration not stated) | 2.51µM*
C[S+](=O)([O-])N1Cc2ccccc2OC2(CCN(C(=O)c3cccc4[nH]ccc34)CC2)C1 | -28.9%
Cc1ccc(NC(=O)NC[C@H]2O[C@@H](CC(=O)NCCN3CCOCC3)[C@H](O)[C@@H]2O)cc1 | -11.7%
Cc1ccc(CNC(=O)C2CCN(c3cnn(Cc4ccccc4)c(=O)c3)C2)o1 (configuration not stated) | i
Cc1nn(-c2ccc(C(F)(F)F)cc2)c(C)c1[C@@H]1C=C[C@@H](NC(=O)COc2ccccc2)C1 | -4.0%
Cn1nccc1C(=O)NCC1CCCCC(=O)N1 (configuration not stated) | i
COc1cccc(C2Cn3nnc(-c4nc(-c5ccc(OC(C)C)cc5)no4)c3CO2)c1 (configuration not stated) | -20.4%
Cc1cc(C)c(CNC(=O)c2nc(-c3ccccc3C)cc3c2ccn3C(C)C)c(=O)[nH]1 | -22.4%[44.1 µM]
Cc1cc(CN2CCC3(C2)C(=O)N(c2ccccc2)c2ccccc23)no1 (configuration not stated) | -17.9%
COc1ccc(CCNc2nc3c(c(=O)n(C)c(=O)n3C)n2Cc2ccccc2Cl)cc1OC | i
